Screens as filed in PubChem.
This is one part of a sample in which hits are shown more often than they occur.
AMA1 RON2 block = AMA1-RON2 (P. falciparum) interaction inhibition | actives 0.2% (n = 360,000) | AlphaScreen AMA1-biotinylated RON2 peptide binding | Potency, µM (highest dose often 58.2 µM), actives largely listed as inhibitors | AID 720542; note: nearly all actives have a fitted effect of over 45% in size
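AMA1 (3D7) with his tag at 25 nM final met compounds first, then biotinylated RON2 peptide at 25 nM; detection used donor plus acceptor beads, 10 µg/mL apiece, read by AlphaScreen after 30 min at room temperature.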
AmpC inh no detg = blocks E. coli AmpC beta-lactamase in detergent-free assay; P00811; AmpC nitrocefin hydrolysis, absorbance 480 nm, 0.0001% Triton; Potency, µM (titrated, usually from 57.1 µM), most hits filed as inhibitors; actives 0.52% (n = 330,000); AID 485341; note: nearly all actives have a fitted effect of over 20% in size
Target sequence (P00811 whole entry, looked up): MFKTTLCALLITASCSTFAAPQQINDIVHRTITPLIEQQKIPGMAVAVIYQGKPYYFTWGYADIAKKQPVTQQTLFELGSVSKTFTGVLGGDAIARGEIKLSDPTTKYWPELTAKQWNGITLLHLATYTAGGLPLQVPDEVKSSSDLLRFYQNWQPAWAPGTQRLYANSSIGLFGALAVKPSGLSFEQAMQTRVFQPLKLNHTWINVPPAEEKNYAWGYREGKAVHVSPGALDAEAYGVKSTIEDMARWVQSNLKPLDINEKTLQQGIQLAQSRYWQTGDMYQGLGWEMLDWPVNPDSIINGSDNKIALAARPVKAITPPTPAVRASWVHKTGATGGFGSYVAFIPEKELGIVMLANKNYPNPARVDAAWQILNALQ
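AmpC (5.3 nM in the dispensed reagent) in 20 mM phosphate pH 7.0 with 0.01% (detergent screen) or 0.0001% Triton X-100 was preincubated with compounds for 15 min at room temperature. Nitrocefin was then added from an 800 uM solution, and hydrolysis was followed at 480 nm.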
Cycloheximide cs = counter-screen for Shiga toxin inhibitors: cycloheximide protein synthesis inhibition | cell reporter, cycloheximide protein synthesis inhibition counterscreen | max response, % | actives 12% (n = 300,000) | AID 2314; in the data active = max response mostly above about 13%, no sharp cut-off; inactive = mostly below about 14%; note: read at 38.3 µM for the half of the compounds with a filed dose
AmpC detergent = AmpC beta-lactamase inhibition with detergent present; P00811; Potency, µM (series often up to 114 µM), actives largely listed as inhibitors; AmpC hydrolysis of nitrocefin, absorbance 480 nm, 0.01% Triton; actives 0.041% (n = 370,000); note: nearly all actives have a fitted effect of over 25% in size
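20 mM phosphate pH 7.0 + 0.01% (detergent screen) or 0.0001% Triton X-100; 5.3 nM AmpC reagent; cpd preinc 15 min RT; nitrocefin (800 uM stock) to start; A480 q20 s × 4 min; Activity was normalised to no-enzyme and no-compound control wells.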
Shiga inhibitor = Shiga toxin inhibition | inhibition, % at 38.7 µM | AID 2315 | Vero cells, Shiga toxin protein synthesis inhibition reporter | actives 9.2% (n = 290,000); in the data active = inhibition mostly above about 28%, no sharp cut-off; inactive = mostly below about 43%
SARS PLpro yeast-1 = inhibitors of SARS-CoV papain-like protease in yeast. S. cerevisiae expressing SARS-CoV PLpro, growth rescue. Potency, µM (top dose mostly 32.9 µM), hits mostly activators. AID 485353. actives 0.19% (n = 330,000); calls by dose curve; note: nearly all actives have a fitted effect of over 55% in size
SARS PLpro yeast-2 = Rescues yeast growth by inhibiting SARS-CoV PLpro. shares compounds with SARS PLpro yeast-1. yeast expressing SARS-CoV PLpro, growth phenotype rescue. calls only. actives 19% (n = 1,000). AID 652038; call rule not given here
Hits are given with their value; – = inactive; ? = inconclusive; · = no result shown; + = active, no number; [ ] = another dose, or the depositor's remark. Unless noted, calls come from the whole dose curve; as a rule, active = well fitted curve in the direction sought with a large enough effect; inconclusive = small, poorly fitted or top-dose-only effect, or another doubt; inactive = no such curve, though single readings can be large; an effect the other way counts as inactive or inconclusive.

SMILES	AMA1 RON2 block	AmpC inh no detg	Cycloheximide cs	AmpC detergent	Shiga inhibitor	SARS PLpro yeast-1	SARS PLpro yeast-2
Oc1ccc(Cl)c(Cl)c1	–	–	·	–	·	–	·
CC1CCCCN1CC(=O)c1c[nH]c2ccccc12 (stereo not given)	–	–	–	–	–	–	·
CCC(=NNC(=O)c1ccc2c(c1)nc(C)n2CC)c1cc(F)ccc1O	–	–	·	·	·	10µM	–
COc1ccc(NC(=O)c2cc(-c3cccc(OC)c3)on2)cc1	–	–	–	–	–	–	·
Cc1ccc(C(=O)NC(=S)Nc2ccccc2N2CCCC2)cc1[N+](=O)[O-]	–[11.6 µM]	–	–	–	–	?	+
Cc1cccc(COC[C@H](CC(C)C)N2CCN(C(=O)c3ccc(C(F)(F)F)cc3)CCC2=O)c1	–	·	·	·	·	·	·
Cc1cccc(-c2noc(CCC(=O)Nc3ccc(C(N)=O)cc3)n2)c1	–	–	–	–	–	–	·
CCn1nc(C)c(/C=C/C(=O)Nc2ccc(C)cc2C)c1C	–	–	–	–	–	?	–
CC(=O)Nc1ccc(C(=O)OCC(=O)NCc2ccccc2)cc1	–	–[2.29 µM]	–	–	–	–	·
Cc1ccc2sc(-c3ccc(N)cc3)nc2c1	·	·	·	–	·	·	·
O=C(N/N=C/c1cc([N+](=O)[O-])cc([N+](=O)[O-])c1O)/C(=C\c1cccs1)NC(=O)c1ccccc1	–	–	–	?	–	?	+
COc1ccc(CCNc2nc3c(c(=O)n(C)c(=O)n3C)n2C)cc1OC	–	–	–	–	–	–	·
COc1ccccc1-c1nn2c(=O)cc(C)nc2s1	–	–	–	–	–	?	·
Cc1noc(C)c1C(=O)Nc1nc(-c2ccc(F)cc2)cs1	–[11.6 µM]	–	·	–	·	?	–
Cc1ccc(NC(=O)c2cc(C)nc3ccccc23)cc1	–	–	–	–	–	–	·
COc1ccc(NC(=O)N(C)C[C@H]2Oc3ccc(NC(=O)C4CCCCC4)cc3C(=O)N([C@H](C)CO)C[C@@H]2C)cc1	–	–	·	·	·	–	·
COC(=O)CCCn1c(C)cc(C(=O)CCl)c1C	–	–	–	–	–	11µM	+
Oc1ccc2n[nH]nc2c1	–	–	–	?	–	?	–
Cc1sc(NC(=O)c2ccccc2)c(C(c2ccc(Cl)cc2)N2CCN(CCO)CC2)c1C (stereo not given)	–[11.6 µM]	–	–	–	–	–	·
COC(=O)Nc1ccccc1C(=O)N1CCC(O)(c2ccc(Cl)cc2)CC1	–	–	–	?	–	?	–
CCC1CCC2(CC1)NNC(=S)NN2	–	–	–	–	–	8.9µM	–
O=C(CN1CC(c2ccccc2)CC1=O)N/N=C/c1cc(Br)ccc1O (stereo not given)	–	–	–	–	–	10µM	+
CCCN1C/C(=C/c2ccc3c(c2)OCO3)C(=O)/C(=C/c2ccc3c(c2)OCO3)C1	–[11.6 µM]	–	–	–	–	14µM	–
COc1ccccc1[C@@H]1C(c2cccc(C)c2)=NN(c2ccc(Br)cc2)[C@H]1C(=O)N1CCOC1=O	–	–	–	·	–	4µM	–
S=C(NCc1ccccc1)N/N=C/c1cccs1	–	–	–	–	–	5.6µM	+
SMILES	AMA1 RON2 block	AmpC inh no detg	Cycloheximide cs	AmpC detergent	Shiga inhibitor	SARS PLpro yeast-1	SARS PLpro yeast-2
O=C(NCc1cccnc1)C(=O)c1c[nH]c2ccccc12	–	–	–	–	–	–	·
CCCCNC(=O)CN1CCN(Cc2ccc3cc(OC)ccc3c2)CC1	?	–	–	?	–	–	·
COc1ccc2oc(=O)c(-c3nc(-c4cccs4)no3)cc2c1	·	·	·	–	·	·	·
COc1cccc(NC(=O)Nc2ccc(CC(=O)O)cc2)c1	–	–	–	–	–	–	·
CCc1nnc(N/N=C/c2cc(C)c(C)cc2C)n1N	–	–	–	?	–	–	·
Cc1cc(C)nc(SCc2ccc(C(=O)N/N=C/c3cccc(O)c3O)cc2)n1	–	–	17	–	–	3.2µM	+
Cc1cccc(Cn2nc(C)n3c(cc4cc(C)ccc43)c2=O)c1	·	·	·	–	·	·	·
COc1ccc(C2(c3ccc(OC)cc3)NC(=O)N(CC(=O)Nc3ccc(C(=O)N(C)C)cc3)C2=O)cc1	–	–	–	–	–	–	·
O=C(Nc1ccc(F)cc1)c1ccc(CN2CC(=O)N3CCCCC3C2=O)cc1 (stereo not given)	·	·	·	–	·	·	·
Fc1ccc(NC(=S)NN=Cc2ccccc2Cl)cc1	–	·	·	·	·	·	·
CCN1CCCC1CN(Cc1cc2c(C)cc(C)cc2[nH]c1=O)C(=O)NC1CCCCC1 (stereo not given)	–	–	–	?	–	?	–
NC(=S)n1[nH]c(-c2ccc([N+](=O)[O-])cc2)c(N=Nc2cccc([N+](=O)[O-])c2)c1=O	–	–	–	?	–	–	·
CCOc1ccc(C2C=C(c3ccc(C)cc3)Nc3nnnn32)cc1 (stereo not given)	–	–	–	–	–	–	·
CCCCn1c(N)c(N(CC)C(=O)c2cc(S(=O)(=O)N3CCCCCC3)ccc2OC)c(=O)[nH]c1=O	–	–	·	–	·	?	–
O=c1[nH]c(/C=C\c2ccc(O)cc2)nc(O)c1[N+](=O)[O-]	–	–	–	–	–	–	·
COC(=O)C1=C(N)Oc2cc(C)n(C)c(=O)c2C1c1ccc(Cl)c(Cl)c1 (stereo not given)	–	–	–	?	–	–	·
CCOC(=O)c1cnc(-n2nc(C)cc2C)nc1Nc1ccc(C)cc1	–	–	–	–	–	–	·
CCOC(=O)C1CCN(C(=O)COc2cccc(C)c2)CC1	–	–	–	?	–	3.5µM	–
COc1ccc(CN(C)C(=O)c2ccc(Oc3ccccc3)cc2)cc1F	–	–	–	?	–	–	·
C(=N\NC(=Nc1ccccc1)c1ccccn1)/c1ccccn1	–	–	14	?	–	?	?
Cc1ccc(C)c(S(=O)(=O)Nc2ccc(O)c(Sc3ncn[nH]3)c2)c1	–	–	–	–	–	–	·
COc1ccc(CC(=O)OCC(=O)Nc2ccc(F)cc2)cc1	–	–	·	?	·	–	·
O=C(NS(=O)(=O)N1CCOCC1)C1=C(N2CCCC2)COC1=O	–	–	·	·	·	3.5µM	–
O=C(NCCc1ccc(Cl)cc1)/C(=C/c1cccnc1)NC(=O)c1ccccc1	–	–	–	–	–	16µM	–
Clc1ccc(CNC2CCN(Cc3ccccc3)CC2)cc1	–	–	–	–	·	–	·
CSc1nnc(COc2ccc(C)cc2)n1N	–	–	–	–	–	?	–
COc1ccccc1-c1nnn(CC#N)n1	–	–	–	–	–	?	–
O=c1c2ccccc2nc(N/N=C/c2c(O)ccc3ccccc23)n1O	?	–	40	–	53	13µM	+
CCN(CC)S(=O)(=O)c1cc(C(=O)OCC(=O)Nc2c(F)cccc2F)ccc1F	–	–	–	–	–	?	–
